Reference: PubChem BioAssay AID1476 (National Center for Advancing Translational Sciences (NCATS), 2009)
In all, about 200,000 compounds went through this assay and about 4,500 (2.2%) were called active. Roughly 12% stayed inconclusive and do not appear here. Many of the other results were omitted from the sample, so actives are more common in it than they were. Unmarked numbers belong to inactive results. Calls follow the shape of the dose curve; as a rule, active = well fitted inhibition curve with a large enough effect; inconclusive = small, poorly fitted or top-dose-only effect, or effect the other way; inactive = flat fitted curve, though single readings scatter.
Also: nearly all actives have a fitted effect of over 40% in size.
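For max response, negative = inhibition in this document: plate controls were enzyme without inhibitor for no effect and buffer without enzyme for full effect.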
Potency is read from the fitted curve at half-maximal effect.

These compounds were tested against Cruzipain (Trypanosoma cruzi) (UniProt P25779) (assay: qHTS Assay for Promiscuous and Specific Inhibitors of Cruzain (without detergent)). Conditions: purified cruzain, Z-FR-AMC fluorescence, no detergent.
Chain of Cruzipain (Trypanosoma cruzi) (P25779 123-467 limits assumed): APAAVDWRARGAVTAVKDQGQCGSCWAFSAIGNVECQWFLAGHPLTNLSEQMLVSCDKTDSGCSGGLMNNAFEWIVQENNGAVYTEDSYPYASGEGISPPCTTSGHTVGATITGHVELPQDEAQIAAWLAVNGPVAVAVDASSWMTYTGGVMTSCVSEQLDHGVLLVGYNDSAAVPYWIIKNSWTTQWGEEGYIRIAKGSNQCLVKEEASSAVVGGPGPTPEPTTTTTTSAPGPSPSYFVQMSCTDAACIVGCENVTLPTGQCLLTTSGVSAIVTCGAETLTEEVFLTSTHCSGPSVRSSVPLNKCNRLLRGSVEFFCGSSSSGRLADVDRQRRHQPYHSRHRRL
Procedure, shortened: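 Detergent-free condition (0.00005% Triton X-100) in acetate buffer pH 5.5 with DTT. 1.5 nM enzyme and compound were pre-mixed 15 min, then 2 uM Z-FR-AMC substrate added; reaction progress from fluorescence change between first and third reads (60 s).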
`Cc1ccc(C)c(NC(=O)CSC2=Nc3ccccc3N=C(c3ccc(F)cc3)C2)c1` showed a max response, negative = inhibition of 1.61%. `COc1cccc(OCCn2c(-c3ccc(Br)cc3)nc3ccccc3c2=O)c1` showed a max response, negative = inhibition of -14.8%. `COc1ccc(C(=O)N2CCC(c3nc4ccccc4o3)CC2)cc1` gave a max response, negative = inhibition of 14.3%. Compound `COc1ccc(Cc2nnc(NS(=O)(=O)Cc3ccccc3)s2)cc1` has a max response, negative = inhibition of -1.39%. For `COc1ccc(C(F)(F)F)cc1NC(=O)c1sc2nc(-c3cccs3)ccc2c1N`, the max response, negative = inhibition was -12.3%. `CCN(CC)S(=O)(=O)c1ccc2c(c1)N(CC(=O)NCC(C)c1ccccc1)C(=O)CO2` (stereo not given) was tested, and the max response, negative = inhibition was 13.8%. With `Cc1c(Cl)cccc1-c1ccc(CNCCCSc2nnnn2C)o1` the max response, negative = inhibition was -7.09%. In the case of `Cc1ccc(-c2csc(-c3c[nH]c4ccccc34)n2)cc1`, the max response, negative = inhibition was 1.08%. For `CC(=O)c1ccc(N2CCN(C3C(=O)c4ccccc4N3C(C)=O)CC2)cc1` (stereo not given), the max response, negative = inhibition was 6.9%. With `O=C(OCc1nc2ccccc2[nH]1)C1CCCCC1` the max response, negative = inhibition was 6.92%. `Cc1ccc(NC(=O)CCCn2c(=O)c3cccn3c3ccccc32)cc1Cl` was tested, and the max response, negative = inhibition was 8.76%. `Cc1[nH]c2ccccc2c1/C=N\NC(=O)Cn1nnc(-c2ccccc2)n1` was tested, and the Potency was 7.94 µM (active). Compound `CCCNC(=O)c1ccc(Cn2c(SCC(N)=O)nc3ccccc3c2=O)cc1` has a max response, negative = inhibition of -1.8%. `Cc1ccccc1OCc1nc2c3cnn(-c4ccccc4F)c3ncn2n1` gave a max response, negative = inhibition of -7.52%. Work on `Cc1ccc(-c2noc(-c3nnn(-c4cccc(C(F)(F)F)c4)c3N)n2)cc1` yielded a max response, negative = inhibition of 1.55%. For `COC(=O)c1ccc(NC(=O)CSc2n[nH]c(-c3ccccc3)n2)cc1`, the max response, negative = inhibition was -7.41%. With `COc1c(Cl)cc(C(=O)N(Cc2ccccc2F)C2CCS(=O)(=O)C2)cc1Cl` (stereo not given) the max response, negative = inhibition was 6.06%. In the case of `O=C(COc1ccc2c(C(F)(F)F)cc(=O)oc2c1)Nc1ccc2c(c1)OCCO2`, the Potency was 7.94 µM (active). In the case of `Cc1ccc2c(c1)N(C(=O)CCC(=O)NCc1ccccc1F)CC(C)O2` (stereo not given), the max response, negative = inhibition was 2.02%. `Cc1cccc(COc2ccccc2/C=N/Nc2ccc([N+](=O)[O-])cc2)c1` was tested, and the Potency was 25.1 µM (active). Work on `Cc1cc(C)c(/C=C/c2onc(C)c2S(=O)(=O)N2CCC(C(=O)Nc3ccc(Cl)cc3C)CC2)c(C)c1` yielded a max response, negative = inhibition of 0.507%. Compound `CCCN1CCN(CCCNC(=O)c2cnn(-c3ccc(C)cc3)c2-n2cccc2)CC1` has a max response, negative = inhibition of 7.09%. In the case of `O=C(Nn1c(SCc2ccc([N+](=O)[O-])cc2)nc2ccccc2c1=O)c1ccc(F)cc1`, the Potency was 10 µM (active). Work on `O=C(O)COc1c(Cl)cc(Cl)c2cccnc12` yielded a max response, negative = inhibition of -2.23%. Compound `Cc1cc([N+](=O)[O-])ccc1NCc1cccc([N+](=O)[O-])c1` has a max response, negative = inhibition of 2.12%. With `COc1ccccc1NC(=O)c1oc2ccccc2c1NC(=O)COc1ccccc1OC` the max response, negative = inhibition was -7.97%. With `Cc1noc(/C=C/N(C)C)c1S(=O)(=O)N1CCCC(C(=O)NCc2ccco2)C1` (stereo not given) the max response, negative = inhibition was 14.2%. In the case of `COCC(=O)Nc1nnc(COc2ccccc2)s1`, the max response, negative = inhibition was 2.8%. `CCCCCN1CC(O)=C(c2ccccc2)C1=N` was tested, and the max response, negative = inhibition was -0.607%. `Cc1cccc(CC(=O)N2CCN=C2SCc2ccc([N+](=O)[O-])cc2)c1` gave a max response, negative = inhibition of -7.03%. With `CCc1cccc(C)c1NS(=O)(=O)c1ccc(-c2cc(C)no2)s1` the max response, negative = inhibition was -2.03%. With `Nc1nc(N)c2[nH]c(CNc3ccc(C(=O)O)cc3)nc2n1` the Potency was 3.98 µM (active). In the case of `c1cnc(Nc2nc(-c3ccc4ccccc4c3)cs2)nc1`, the Potency was 3.98 µM (active). `CC(C)NS(=O)(=O)c1ccc(OCC(=O)Nc2ccc3c(c2)OCCO3)cc1` was tested, and the max response, negative = inhibition was 5.06%. In the case of `O=C(NC1CC(=O)N(c2ccc(F)cc2)C1)c1cccs1` (stereo not given), the max response, negative = inhibition was 8.85%. For `CCN(CC)S(=O)(=O)c1ccc2c(c1)N(CC(=O)NCc1ccccc1)C(=O)CS2`, the max response, negative = inhibition was 1.54%. For `Cc1ccc(O)c(NC(=O)COc2cc(C)ccc2C)c1`, the Potency was 31.6 µM (active). `CCSc1nnc(NC(=O)c2cc(=O)c3cc(C)c(C)cc3o2)s1` was tested, and the max response, negative = inhibition was -5.87%. `CC(=O)N1c2ccccc2CC1C(=O)N1CCN(c2ccc(F)cc2)CC1` (stereo not given) showed a max response, negative = inhibition of 13.9%. With `O=C(C(=O)N1CCc2ccccc2C1)N1CCc2ccccc2C1` the max response, negative = inhibition was -0.495%. `Cc1ccc(OCC(=O)N/N=C\c2ccco2)c(C)c1` gave a max response, negative = inhibition of 4.92%. For `c1ccc(Nc2nc(-c3ccncc3)cs2)nc1`, the max response, negative = inhibition was 2.93%. `Cc1cccc(N=C2NN=C(c3c[nH]c4ccccc34)CS2)c1` was tested, and the Potency was 7.94 µM (active). Work on `Cc1nnc(NC(=O)/C=C/c2ccco2)s1` yielded a max response, negative = inhibition of -4.39%. `Cc1ccc(S(=O)(=O)N(Cc2nc(-c3ccc(Cl)cc3)no2)C2CCCCC2)cc1` gave a max response, negative = inhibition of -17.5%. In the case of `CCCCOc1ccc(C(=O)N2CC(=O)Nc3ccc(Br)cc3C2c2ccc(F)cc2)cc1` (stereo not given), the Potency was 25.1 µM (active). `CCc1ccc(-n2nnc(-c3nc(-c4ccccc4)no3)c2C)cc1` showed a max response, negative = inhibition of 11.5%. For `Cc1ccc(OCc2nnc(NC(=O)OCC(C)C)s2)cc1`, the Potency was 20 µM (active). `Cc1ccc(C)c(Cn2c(C)c(CNCc3ccc(F)cc3)c(C(=O)O)c2C)c1` gave a max response, negative = inhibition of 16.1%. For `CCN(CC(=O)Nc1ccc2c(c1)OCCO2)Cc1cc(=O)oc2cc(C)c(C)cc12`, the max response, negative = inhibition was -1.71%. With `COc1ccc(Cc2nnc(NC(=O)Cc3cccs3)s2)cc1` the Potency was 20 µM (active). `COc1ccc(CC(=O)Nc2nnc3n2CCS3)cc1OC` showed a max response, negative = inhibition of 3.34%. `Cc1cccc(NC(=O)C2CCN(S(=O)(=O)c3c(C)noc3/C=C/c3ccco3)CC2)c1` was tested, and the max response, negative = inhibition was 2.41%. `COc1ccc(CN2C(=O)CC(Cc3ccc(C)cc3)C2=O)cc1OC` (stereo not given) showed a max response, negative = inhibition of -8.47%. Work on `O=C(Nn1c(-c2ccccc2)nc2ccccc2c1=O)c1ccc([N+](=O)[O-])cc1` yielded a max response, negative = inhibition of 8.42%. With `CCCc1cc(-c2nc(-c3ccc(C)cc3)cs2)ccn1` the max response, negative = inhibition was 13.4%. `CCOCc1nnc(NC(=O)CSc2ccc(C)cc2)s1` showed a max response, negative = inhibition of 1.04%. `COc1ccc(Nc2nc(-c3ccccc3)cs2)cc1` gave a max response, negative = inhibition of -15.9%. For `COCCn1c(C)cc(C2=NNC(=Nc3ccc(F)cc3)SC2)c1C`, the max response, negative = inhibition was -3.73%. Compound `O=C(Cn1nnc(-c2ccccc2)n1)NCc1ccccc1` has a max response, negative = inhibition of 3.66%.
